For seven molecules, growth results are on record in PubChem BioAssay (NCI).

Holding throughout (assay): NCI-60 one-dose screen, 48 h (100 = growth as untreated, 0 = no growth, -100 = all killed)
Holding throughout (settings): 10 µM unless noted

For assay [1], the system named is HCT-15 colon.
Assay [2] concerns HT29 colon.
The subject of assay [3] is SNB-75 CNS.
The test system of assay [4] is SNB-19 CNS.
Assay [5] deals with U251 CNS.
The subject of assay [6] is PC-3 prostate.
Assay [7] concerns SK-MEL-5 melanoma.
Assay [8] concerns UACC-62 melanoma.
Assay [9] concerns LOX IMVI melanoma.
In assay [10] the test system is SK-MEL-28 melanoma.
Assay [11] concerns SK-MEL-2 melanoma.
Assay [12] concerns EKVX NSCLC.
The subject of assay [13] is SN12C renal.
Assay [14] concerns UO-31 renal.
Assay [15] deals with TK-10 renal.
Assay [16] relates to ACHN renal.
Assay [17] concerns CAKI-1 renal.
The subject of assay [18] is CCRF-CEM leukemia.
The test system of assay [19] is MOLT-4 leukemia.
The subject of assay [20] is A498 renal.

About 83,000 compounds went through this panel and 20% of them were active in at least one assay; those are over-represented in the sample as a whole.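 48-hour exposure, single concentration, 96-well plates; percent growth endpoint where 0 means no net growth. Active: below 10.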 A number with no mark means an inactive call. Activity calls are given as the source filed them.

For `CCCOC(=O)Nc1nc2ccc(SCC(C)C)cc2s1`, the growth was 26.6% in assay [1]; 15.9% in assay [2]; 28.6% in assay [3]; 53.9% in [4]; 49.2% in [5]; 45.9% in assay [6]. For the same molecule, the growth in assay [7] is 27.6%; in assay [8], 18.9%; in [9] it was 40.8%; in assay [10] it was 64.9%; in [11] it was 48.6%; in [12], 52.3%. The growth is 44.4% in [13]; 44.8% in assay [14]; 50.4% in assay [15]; 51.9% in assay [16]; 49.1% in [17]; 22.9% in [18]. In addition, the growth in assay [19] is 33.8%.
On to `COC(=O)CC[C@H](C)[C@H]1CC[C@H]2[C@@H]3CC[C@@H]4CC5(CC[C@]4(C)[C@H]3CC(=O)[C@]12C)Nc1ccccc1NC5=NC(C)(C)C` (stereo partly drawn), for which the growth in assay [1] was 51.4%; in [2], 69.8%; in assay [3], 71.1%; in assay [4], 81.5%; in assay [5], 48.3%; in [6], 56.5%. Besides, the growth is 77.5% in assay [7]; 57.9% in assay [8]; 47.4% in assay [9]; 89.2% in assay [10]; 90.9% in assay [11]; 87.5% in assay [12]. In addition, the growth was 87.9% in [13]; 88.7% in assay [14]; 97.4% in assay [15]; 86.4% in [16]; 59.2% in assay [17]; 63.5% in [20]. For the same molecule, the growth in assay [19] was 54.6%.
Turning to `N#Cc1nc(-c2ccc(F)cc2)oc1S(=O)(=O)N1CCCCC1`, the growth is -22.4% (active) in [1]; 32.3% in assay [2]; 92% in assay [3]; 96.5% in assay [4]; 91.2% in [5]; 92.1% in [6]. Also, the growth in assay [7] is 88.7%; in [8] it was 94%; in assay [9] it was 1.69% (active); in [10], 102%; in [11], 81.1%; in assay [12] it was 98.5%. The growth was 80.2% in assay [13]; 84.8% in assay [14]; -69.8% (active) in assay [15]; 3.58% (active) in [16]; 91% in [17]; 112% in assay [20]. The growth in assay [19] is -6.66% (active).
`CC/C(=C(/c1ccc(Cl)cc1)c1ccc(OCCN2CCCCC2)cc1)c1ccc(OC)cc1`: the growth in [1] is 18.5%; in assay [2], 11.9%; in [3], 103%; in [4], 72.4%; in assay [5], 40.6%; in [6], 30.9%. The growth in assay [7] was 36.6%; in assay [8], 78.8%; in assay [9], 53.4%; in [10] it was 82.7%; in [11] it was 90.6%; in assay [12], 58.5%. For the same molecule, the growth was 74.8% in assay [13]; 66.2% in [14]; 80.7% in [15]; 81.2% in assay [16]; 72.3% in assay [17]; 28.8% in [18]. In addition, the growth in assay [19] is 25.8%.
`Oc1ccc(Cl)cc1/C=N\NC(=S)N/N=C/c1cc(Cl)ccc1O`: the growth was 23% in assay [1]; 33.9% in assay [2]; 77.7% in [3]; 39.8% in assay [4]; 25.9% in assay [5]; 25.8% in assay [6]. For the same molecule, the growth is -32.6% (active) in assay [7]; 3.04% (active) in assay [8]; 15.7% in [9]; 58.4% in assay [10]; 26.2% in [11]; 50.3% in assay [12]. The growth in assay [13] is 45.9%; in assay [14], 16.1%; in [15], 31%; in assay [16], 15.3%; in [17], -7.22% (active); in [20] it was 37.5%. Besides, the growth in [19] is 11.8%.
With `N#CC1=C(c2ccccc2)Nc2c(c(-c3ccc(Cl)cc3)nn2-c2ccccc2)C12C(=O)Nc1ccc(Cl)cc12` (stereo not drawn), the growth in assay [1] was 61.8%; in assay [2], 47.8%; in assay [3], 6.22% (active); in [4], 70.5%; in assay [5], 64%; in [6], 51%. The growth is 87.5% in assay [7]; 66% in assay [8]; 77.5% in assay [9]; 90.8% in assay [10]; 94.8% in [11]; 61.6% in assay [12]. The growth in assay [13] was 84.9%; in [14], 47.8%; in assay [15], 73.7%; in [16], 80.6%; in assay [17], 44.5%; in assay [20], 69%. Besides, the growth in assay [19] is 52.5%.
`Oc1c(I)cc(I)cc1CNCc1ccccn1`: the growth in assay [1] was 26.8%; in assay [2], 36.6%; in [3], 75.6%; in assay [4], 30.5%; in assay [5] it was 15.6%; in assay [6] it was 39.5%. In addition, the growth is 37.3% in assay [7]; 19.6% in [8]; 30.2% in assay [9]; 48.6% in assay [10]; 35.7% in assay [11]; 25.9% in [12]. Moreover, the growth in assay [13] was 38.4%; in [14] it was 5.01% (active); in assay [15] it was 23.4%; in assay [16], 24.6%; in assay [17] it was 15.4%; in assay [20] it was 62.4%. Further, the growth in assay [19] was 16.2%.
